An excerpt weighted towards active compounds, which were near 11% of everything screened.
AMA1 RON2 block = AMA1-RON2 (P. falciparum) interaction inhibition; 0.2% of 360,000 active; Potency, µM (highest dose often 58.2 µM), for inactives: at the highest dose activity change, negative = inhibition, most hits filed as inhibitors; AlphaScreen AMA1-biotinylated RON2 peptide binding;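 further: 0% = vehicle wells and -100% = peptide control; nearly all actives have a fitted effect of over 45% in size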
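AMA1 (3D7) with his tag at 25 nM final met compounds first, then biotinylated RON2 peptide at 25 nM; detection used donor plus acceptor beads, 10 µg/mL apiece, read by AlphaScreen after 30 min at room temperature.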
HCV inhibitor = inhibitors of hepatitis C virus infection | Huh7.5.1 HCVcc-Cre infection, luciferase reporter, 44 h | Potency, µM (top dose mostly 41.8 µM), for the others: at the highest dose activity change, negative = inhibition, actives largely listed as inhibitors | 3.4% of 340,000 active | AID 651820
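Reporter virus HCVcc-Cre (~0.5 moi) infects cells exposed to compound; seeding density 1,000 cells/well with 4 h settling beforehand. Luminescence, 15 sec read, taken 44 h post-infection following a 15 min RT substrate incubation.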
AmpC detergent = AmpC beta-lactamase inhibition with detergent present | P00811 | AmpC hydrolysis of nitrocefin, absorbance 480 nm, 0.01% Triton | Potency, µM (titrated, usually from 114 µM), for the others: at the highest dose activity change, negative = inhibition, most hits filed as inhibitors | 0.041% of 370,000 active;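 further: 0% = no-compound wells and -100% = no-enzyme wells; nearly all actives have a fitted effect of over 25% in size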
Target sequence (P00811 whole entry, looked up): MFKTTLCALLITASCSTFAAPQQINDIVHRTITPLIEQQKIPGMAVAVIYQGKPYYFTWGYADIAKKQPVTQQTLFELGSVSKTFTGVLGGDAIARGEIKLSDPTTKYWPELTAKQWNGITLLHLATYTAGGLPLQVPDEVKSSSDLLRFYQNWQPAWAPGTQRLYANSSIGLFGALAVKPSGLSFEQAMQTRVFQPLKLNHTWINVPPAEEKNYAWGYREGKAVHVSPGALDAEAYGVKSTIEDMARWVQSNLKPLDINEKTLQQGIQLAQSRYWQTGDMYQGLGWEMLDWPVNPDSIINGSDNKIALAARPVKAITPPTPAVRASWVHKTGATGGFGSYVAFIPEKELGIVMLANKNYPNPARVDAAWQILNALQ
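20 mM phosphate pH 7.0 + 0.01% (detergent screen) or 0.0001% Triton X-100; 5.3 nM AmpC reagent; cpd preinc 15 min RT; nitrocefin (800 uM stock) to start; A480 q20 s × 4 min; Activity was normalised to no-enzyme and no-compound control wells.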
AmpC no deterg = blocks E. coli AmpC beta-lactamase in detergent-free assay; P00811; AmpC nitrocefin hydrolysis, absorbance 480 nm, 0.0001% Triton; Potency, µM (series often up to 57.1 µM), for inactives: at the highest dose activity change, negative = inhibition, hits mostly inhibitors; 0.52% of 330,000 active; AID 485341;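 further: plate controls were no compound for no effect and no enzyme for full effect; nearly all actives have a fitted effect of over 20% in size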
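AmpC (5.3 nM in the dispensed reagent) in 20 mM phosphate pH 7.0 with 0.01% (detergent screen) or 0.0001% Triton X-100 was preincubated with compounds for 15 min at room temperature. Nitrocefin was then added from an 800 uM solution, and hydrolysis was followed at 480 nm.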
Pf growth 48h = P. falciparum growth inhibition at 48 hours (one generation); 5.9% of 310,000 active; AID 504832; Potency, µM (titrated, usually from 28.7 µM), without a hit: top-dose activity change, negative = inhibition, hits mostly inhibitors; P. falciparum luciferase growth in erythrocytes, 48 h
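Luminescence readout; reporter = integrated firefly luciferase in P. falciparum. RBC culture at 2% hematocrit, 0.1% parasitemia final, 37 C/5% CO2; decreased signal taken as growth inhibition.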
Pf growth 96h = inhibits malaria parasite growth, 96 h; P. falciparum luciferase reporter growth, 96 h; Potency, µM (highest dose often 28.7 µM), for inactives: at the top dose activity change, negative = inhibition, actives largely listed as inhibitors; 6.9% of 320,000 active; AID 504834
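Cell-based qHTS: luciferase-tagged P. falciparum in erythrocytes (2% hematocrit, 0.05% parasitemia final) incubated with compounds for 96 hours, 37 C, 5% CO2; luciferase detection reagent then added and luminescence measured.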
* marks the source's active call; other numbers are inactive results; u = inconclusive; x = not tested or not shown; [ ] = remark or other dose. The call rests on the fitted dose curve; in most records, active means well fitted curve in the direction sought with a large enough effect; inconclusive means small, poorly fitted or top-dose-only effect, or another doubt; inactive means no such curve, though single readings can be large; an effect the other way counts as inactive or inconclusive. Unless noted, on the % scale 0 is the no-effect control and ±100 the full control effect; potency means the concentration at half of the fitted maximal effect.

SMILES	AMA1 RON2 block	HCV inhibitor	AmpC detergent	AmpC no deterg	Pf growth 48h	Pf growth 96h
Cc1ccc(S(=O)(=O)Oc2ccc(/C=C(/NC(=O)c3ccccc3)C(=O)Nc3ccccc3)cc2)cc1	5%	u	5%	-9%	u	9.3µM*
COc1ccc(-c2nn(-c3ccccc3)cc2C(=O)Nc2nccs2)cc1	0%	u	-1%	-36%	u	13%
Cc1ccc(-c2cc(-c3ccco3)c3c(N)c(C(=O)NN)oc3n2)cc1	64%	u	-6%	27%	4.7µM*	u
Cc1ccccc1OCCCCn1cnc2ccccc21	5%	7.9µM*	1%	47%	x	-11%
COC(=O)CCCCCN1C(=O)NC(c2ccccc2)C(C(=O)OCc2ccccc2)=C1C (centres undefined)	25%	-45%	-2%	22%	-27%	u
Cc1ccc(CNC(=O)C2CCC(CNS(=O)(=O)c3ccc4c(c3)CCCC(=O)N4)CC2)cc1 (centres undefined)	x	x	-2%	x	x	x
COc1ccc([C@@H](C)NC(=O)c2ccc3oc(C(C)C)nc3c2)cc1	-3%	u	1%	-2%	47%	0.66µM*
CNC(=O)CC1C(=O)N(c2ccc(Cl)cc2)C(=S)N1CCc1ccc(OC)c(OC)c1 (centres undefined)	u	-19%	-1%	153%	12µM*	-5%
CC1=C(C(N)=O)C(c2cccc(F)c2)n2nc(SCc3ccccc3)nc2N1 (centres undefined)	x	x	1%	x	x	x
Cc1ccccc1NC(=O)c1c(NC(=O)Cc2ccccc2)sc2c1CCC2	x	x	-7%	x	x	x
Cc1ccccc1NC(=O)Cn1cc(S(=O)(=O)N2CCCC2)c(S(=O)(=O)N2CCCC2)c1	x	x	-1%	x	x	x
Cc1ccc(-c2csc(NC(=O)C[n+]3cc(-c4ccc(C)cc4)n4c3CCC4)n2)cc1	-15%	3.5µM*	-8%	136%	u	-46%
COc1ccc2cc1Oc1ccc(cc1)C[C@H]1c3c(cc4c(c3Oc3cc5c(cc3OC)CCN(C)[C@@H]5C2)OCO4)CCN1C	u	14µM*	0%	212%	1.9µM*	1.5µM*
Cc1ccc(Nc2nc(N)nc(CN3CCc4ccccc4C3)n2)cc1	-25%	u	2%	-20%	u	-2%
O=[N+]([O-])c1ccc(Nc2nc(N/N=C/c3cccc(F)c3)nc(N3CCCC3)n2)cc1	64%	u	-6%	-16%	2.9µM*	u
Cc1ccc(-c2cc(C(=O)N3CCN(c4ncccn4)CC3)c3ccccc3n2)cc1	-7%	u	-2%	92%	u	13%
COC(=O)c1ccccc1CSc1nsc(/C=C/N(C)C)c1C#N	0%	-26%	-1%	28µM*	u	-18%
Cc1cc(C)nc(SCc2nnc(SCC(=O)N3CCCc4ccccc43)n2C)n1	1%	11µM*	-11%	16%	u	123%
CC(C)OC(=O)CSc1nnc(CNc2nc(-c3ccccc3)cs2)n1C	-5%	28%	-15%	61%	2.3µM*	88%
COc1ccc(NC(=S)N(CCc2c(C)[nH]c3ccc(C)cc23)Cc2cccs2)cc1	12%	u	5%	-9%	0%	-96%
CC(C)[C@H](NC(=O)c1ccc(C(C)(C)C)cc1)C(=O)N1CCN(Cc2ccc3c(c2)OCO3)CC1	-11%	11µM*	x	158%	x	x
S=C(Nc1ccccc1)Nc1nc2ccccc2n1CCOc1ccccc1	-21%	6.3µM*	1%	-56%	u	0%
O=C(NCCN1CCOCC1)c1cc(-c2ccc(F)cc2)on1	0%	-2%	-16%	-3%	29%	0.29µM*
O=C(Nc1ccccc1)Nc1ccc(F)cc1F	-4%	-13%	-2%	-28%	84%	-1%
Cc1ccc(NC(=O)Cn2c(=O)n(CCc3ccccc3)c(=O)c3c4c(sc32)CCCC4)c(C)c1	x	x	21%	x	x	x
SMILES	AMA1 RON2 block	HCV inhibitor	AmpC detergent	AmpC no deterg	Pf growth 48h	Pf growth 96h
O=C(Nc1cc(F)ccc1F)N1CCN(c2ccnc3cc(Cl)ccc23)CC1	-3%	11µM*	0%	-3%	u	u
Cc1cc2c3c(c1)C(C)CC(C)(C)N3C(=O)C2=O (centres undefined)	-15%	15%	-6%	-23%	-18%	0%
O=C(Cc1ccc(S(=O)(=O)N2CCOCC2)s1)Nc1ccc2c(c1)CCC2	-5%	u	-12%	-19%	u	x
COc1ccccc1N1CCN(C(=O)c2cn(Cc3ccccc3)nc2-c2cccnc2)CC1	-6%	u	u	140%	u	9.3µM*
O=C(O)c1ccccc1C(=O)Nc1cccc([N+](=O)[O-])c1	-2%	10%	-4%	-3%	u	14%
O=C(COc1ccc(F)cc1)Nc1ccccc1OCc1cc(=O)n2ccccc2n1	x	x	1%	x	x	x
O=c1[nH]c(=O)n(Cc2ccccc2)c(O)c1/C=C1\C=Nc2ccccc21	-7%	-5%	-4%	-32%	-7%	-52%[5.75 µM]
Cc1ccc(NC(=O)c2cccc(Oc3ccc([N+](=O)[O-])cc3)c2)c(C(=O)O)c1	-12%	13%	1%	-48%	18%	-21%
CCCCN1C(=O)/C(=C2/Sc3ccccc3N2C)S/C1=N\c1ncn[nH]1	16%	-14%	3%	-19%	7.4µM*	40%
CCOc1ccccc1N(C)C(=O)c1ccc2c(=O)n3c(nc2c1)CCCCC3	14%	-12%	1%	93%	u	1.5µM*
CN(C)S(=O)(=O)c1ccc(C(=O)NCCN2C(=O)S/C(=C\c3cccnc3)C2=O)cc1	17%	-9%	-9%	-5%	u	u
CCOC(=O)c1ccc(Nc2nc(-c3cccnc3)nc3ccccc23)cc1	-11%	u	-4%	-2%	5.9µM*	79%
Cc1ccc2c(=O)cc(C(=O)Nc3sc4c(c3C(=O)NCc3ccco3)CCCC4)oc2c1C	x	x	20%	x	x	x
COc1ccc(C(=O)c2c3ccc([N+](=O)[O-])cc3[n+]([O-])n2CCCC(N)=O)cc1	14%	u	-10%	13%	u	u
C[n+]1ccccc1/C=C/c1cc(Br)ccc1O	-4%	u	-2%	-1%	0.74µM*	u
Cc1ccc(C)c(S(=O)(=O)N2CCN(C(=O)C3CCN(c4ncnc5sc(C)c(C)c45)CC3)CC2)c1	-9%	11µM*	-8%	86%	5.2µM*	u
Cc1cccc(CNC(=O)Cc2csc3ccccc23)c1	x	x	-12%	x	x	x
CCOC(=O)C1(CCOc2ccccc2)CCN(Cc2cccc(OC)c2OC)CC1	-7%	28µM*	-9%	83%	u	10µM*
O=C(NCC(c1ccco1)N1CCCCC1)c1cc2c(s1)CCCC2 (centres undefined)	6%	u	-8%	-15%	8.3µM*	1.7µM*
CC(C)CC(=O)OC1C(N2CCOCC2)c2c(ccc(/C=C/C(=O)N3CCOCC3)c2O)OC1(C)C (centres undefined)	-11%	21%	-13%	188%	u	2.6µM*
